Measurements published in PubChem BioAssay.
Records with an inconclusive call do not appear. Calls of active or inactive are those of the source.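 The calls were made as follows, unless noted: active = Her2 level under about 52% in both replicate screens, with viability over 70% of control (limit read from the data); inconclusive = Her2 under the limit in one screen only, or viability under 70%; inactive = Her2 level above the set limit.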

What was measured:
[1] = Her2 expression decrease, cell viability multiplex – SKBR3 breast tumor cells, AlphaScreen, ATP viability, primary screen (AID 461); settings: SKBR3 Her2 protein level, 18-24 h, measured here: SKBR3 viability, ATP luminescence, at 10 µM;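 as to Her2 level: lower value means less Her2 protein in the cells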;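 as to viability: percent of carrier control wells set as 100% viability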
[2] = biological target: Receptor tyrosine-protein kinase erbB-2 (Homo sapiens) (UniProt P04626); experiment: as above; settings: 18-24 h, at 10 µM, stronger effect = lower value
Receptor tyrosine-protein kinase erbB-2 (Homo sapiens), sequence (P04626 whole entry, looked up): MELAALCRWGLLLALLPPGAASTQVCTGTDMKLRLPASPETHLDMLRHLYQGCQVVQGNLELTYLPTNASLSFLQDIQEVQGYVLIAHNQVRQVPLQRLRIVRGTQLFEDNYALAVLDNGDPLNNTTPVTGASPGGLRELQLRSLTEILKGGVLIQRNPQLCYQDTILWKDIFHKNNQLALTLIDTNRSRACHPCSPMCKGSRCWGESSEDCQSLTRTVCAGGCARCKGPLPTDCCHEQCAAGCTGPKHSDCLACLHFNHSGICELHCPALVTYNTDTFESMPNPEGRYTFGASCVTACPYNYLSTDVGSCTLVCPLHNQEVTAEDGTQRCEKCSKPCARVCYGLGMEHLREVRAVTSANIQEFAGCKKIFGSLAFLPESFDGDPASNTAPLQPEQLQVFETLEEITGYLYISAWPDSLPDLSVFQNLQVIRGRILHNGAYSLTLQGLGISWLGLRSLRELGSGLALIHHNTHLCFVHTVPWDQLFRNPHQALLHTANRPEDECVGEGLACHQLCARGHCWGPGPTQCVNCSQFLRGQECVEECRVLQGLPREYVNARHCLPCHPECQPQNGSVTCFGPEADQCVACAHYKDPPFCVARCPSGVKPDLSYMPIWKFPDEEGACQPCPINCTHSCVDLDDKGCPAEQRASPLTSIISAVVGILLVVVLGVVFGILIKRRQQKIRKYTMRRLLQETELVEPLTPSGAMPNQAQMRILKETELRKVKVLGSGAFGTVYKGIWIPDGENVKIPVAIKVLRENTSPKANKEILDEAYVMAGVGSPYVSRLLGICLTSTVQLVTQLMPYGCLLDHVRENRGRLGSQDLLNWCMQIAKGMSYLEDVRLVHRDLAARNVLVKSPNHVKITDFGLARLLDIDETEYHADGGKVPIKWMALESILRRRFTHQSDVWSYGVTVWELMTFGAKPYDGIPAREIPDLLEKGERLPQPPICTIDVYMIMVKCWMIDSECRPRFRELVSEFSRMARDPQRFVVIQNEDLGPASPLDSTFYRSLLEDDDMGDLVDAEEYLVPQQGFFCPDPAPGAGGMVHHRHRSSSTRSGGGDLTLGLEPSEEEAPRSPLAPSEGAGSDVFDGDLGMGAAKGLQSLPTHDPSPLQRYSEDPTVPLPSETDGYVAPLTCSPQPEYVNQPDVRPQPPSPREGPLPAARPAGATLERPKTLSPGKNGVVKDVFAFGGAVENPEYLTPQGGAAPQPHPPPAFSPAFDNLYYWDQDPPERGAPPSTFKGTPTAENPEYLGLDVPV

[3] = reduced viability of SK-BR-3 breast cancer cells – cell-based, 24 h, human, pilot screen (AID 572;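 active = viability at or below 10% of carrier control in both of two separate runs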;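 also: compound exposure lasted between 18 and 24 h rather than exactly 24 h; 100% = carrier-treated control wells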); settings: SK-BR-3 viability, CellTiter-Glo luminescence, at 10 µM, stronger effect = lower value
[4] = HUVEC growth inhibition – cell-based, human, primary screen (AID 575;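 active = viability at or below 30% in both replicate assays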;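 also: 100% = median of untreated cell wells with 0.1% DMSO on each plate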); settings: HUVEC proliferation, CellTiter-Glo luminescence, 72 h; at 10 µM; stronger effect = lower value
[5] = H69AR cell proliferation blockers – human, duplicate replicates, primary screen (AID 580;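 active = viability at or under a set limit in both replicates, limit being median viability minus 3 SD, cut at about 48% in these data, passing the limit was not always enough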;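 also: 100% = mean luminescence of untreated wells and 0% = no signal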); settings: H69AR lung tumor cells viability, ATP luminescence, 72 h; at 10 µM; stronger effect = lower value
[6] = MRP1 drug-resistance reversers in H69AR cells – cell-based, doxorubicin co-treatment, pilot screen (AID 601;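 active = viability loss from added drug above about 55%, and viability with drug at most 40%, in both replicates, limit read from the data, passing the limit was not always enough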); settings: CellTiter-Glo, 72 h, at 10 µM; for differential viability (reversal): stronger effect = higher value
[7] = yeast transport mutant growth inhibition pilot in 384-well plates, post-Golgi transport modulator project (AID 636; in the data active = inhibition above about 31%); settings: absorbance 615 nm, about 18 h, stronger effect = higher value
[8] = growth suppression of yeast trafficking mutant, preliminary HTS, modulators of trafficking downstream of Golgi apparatus project, 1536-format plate, OD 615 nm (AID 637; in the data active = inhibition above about 30%); settings: yeast transport mutant growth, absorbance 615 nm, 18 h; stronger effect = higher value
[9] = S. cerevisiae growth inhibition in permissive medium (OD615), pilot counter-assay for S. cerevisiae lifespan shortening project, permissive growth control (AID 705;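 active = growth inhibition above 25% in both replicates, a cutoff set 3 SD above the mean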); settings: OD615, 24 h, at 10 µM, stronger effect = higher value
[10] = S. cerevisiae growth inhibition in restrictive medium, OD615, pilot screen, restrictive growth control, yeast lifespan reduction project (AID 706;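 active = growth inhibition above a set limit, 3 SD over mean compound inhibition, in both replicates, cut at about 43% in these data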;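 also: modified DeaD lifespan yeast strain shifted to restrictive glucose medium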); settings: OD615, 48 h, at 10 µM, stronger effect = higher value
[11] = doxorubicin toxicity protection in MRP-1 cells – H69AR cells, CellTiter-Glo, duplicate, MRP-1 activator project, pilot screen (AID 807;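 active = viability increase at or above a cutoff of the median across tested compounds plus 3 SD, cut at about 8.5% in these data, passing the limit was not always enough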;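 also: compound pretreatment 18-22 h then 72 h combined with doxorubicin; 0% = doxorubicin alone and 100% = vehicle without doxorubicin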); settings: H69AR viability with doxorubicin, CellTiter-Glo luminescence; at 10 µM; stronger effect = higher value
[12] = viability of HCT116 without oncogenic beta-catenin – human colon tumor cells, pilot screen (AID 823;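 active = cell viability at or below a set limit in both duplicate runs, the limit being the all-compound median minus 4 SD, cut at about 23% in these data, passing the limit was not always enough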;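 also: 0% = wells killed by 20 µM Hyamine and 100% = untreated DMSO cell wells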); settings: HCT116 beta-catenin knockout viability, CellTiter-Glo, 60 h; at 10 µM; stronger effect = lower value
[13] = viability of PTEN-null HCT116 cells – cell-based, HCT116 clonal line, CellTiter-Glo, pilot screen (AID 824;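 active = viability at or below 27.92% in each of two runs, the all-compound median minus 4 SD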;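 also: 0% = 20 µM Hyamine control and 100% = vehicle cell control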); settings: HCT116 PTEN-deleted viability, 60 h, at 10 µM, stronger effect = lower value
[14] = RAM pathway blockade in budding yeast – dse1pr::URA3 reporter, 5-FOA selection, pilot screen (AID 869;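 active = inhibition over a set limit, the all-compound mean plus 3 SD, in both replicate runs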;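 also: 0% = DMSO wells with no growth and 100% = 10 µM 1-NA-PP1 with full growth; RAM network block rescues cells from 5-FOA so hits raise OD615 growth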); settings: S. cerevisiae dse1pr::URA3 5-FOA growth, OD615, 2 d; at 10 µM; stronger effect = higher value; strain carries analog-sensitive mutant Cbk1 kinase
[15] = RAM signaling pathway blockade in yeast – S. cerevisiae, Pdr1DBD-CYC8 efflux-inhibited sensitized strain, primary screen (AID 1298;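 active = RAM network inhibition above 8.4% in each of two replicates, 3 SD over the compound average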;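 also: 0% = DMSO untreated cells without growth and 100% = 10 µM 1-NA-PP1 full growth; higher means more yeast growth rescued from 5-FOA killing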); settings: S. cerevisiae cbk1-as DSE1-URA3 strain, 5-FOA growth OD615, 2 d; at 50 µM; stronger effect = higher value
[16] = H69AR cells + 2 uM doxorubicin, measured here: viability with 2 uM doxorubicin, stronger effect = lower value
[17] = H69AR cells, compound alone cytotoxicity

| Compound | viability [1] [%] | Her2 level [2] | viability [3] | viability [4] | viability [5] | differential viability (reversal) ([6]; H69AR cells + 2 uM doxorubicin) | viability [6, 16] [%] | viability [6, 17] [%] | inhibition [7] | inhibition [8] | growth inhibition [9] | growth inhibition [10] | viability increase [11] | viability [12] | viability [13] | inhibition [14] | RAM network inhibition [15] |
| --- | --- | --- | --- | --- | --- | --- | --- | --- | --- | --- | --- | --- | --- | --- | --- | --- | --- |
| O=C(CSc1nc(-c2ccco2)cc(C(F)(F)F)n1)NCCCn1ccnc1 | 94 | 93% (inactive) | 94% (inactive) | 64.9% (inactive) | 94.7% (inactive) | -4.19% (inactive) | 98.9 | 94.7 | -2.53% (inactive) | -2.3% (inactive) | -8.51% (inactive) | -15.7% (inactive) | -0.15% (inactive) | 98.6% (inactive) | 96.3% (inactive) | 1.44% (inactive) | 9.1% (inactive) |
| Cc1cc(NC(=O)CSc2nc3c(c(=O)n2Cc2ccccc2)SC(C)C3)no1 (stereo not drawn) | 104 | 106% (inactive) | 104% (inactive) | 74.5% (inactive) | 92.1% (inactive) | 15.8% (inactive) | 76.3 | 92.1 | -3.33% (inactive) | -1.83% (inactive) | -2.67% (inactive) | -0.455% (inactive) | -2.6% (inactive) | 100% (inactive) | 92.4% (inactive) | 2.35% (inactive) | 8.6% (inactive) |
| O=C(Nc1ccccc1)c1cnc2n(c1=O)CCS2 | 92.5 | 88% (inactive) | 92.5% (inactive) | 101% (inactive) | 91.1% (inactive) | -2.48% (inactive) | 93.5 | 91.1 | -4.8% (inactive) | -0.49% (inactive) | -8.84% (inactive) | 5.01% (inactive) | -0.69% (inactive) | 104% (inactive) | 97.2% (inactive) | 1.94% (inactive) | 2.15% (inactive) |
| CCN1CCN(CCCNC(=O)c2cc3sccc3n2CC)CC1 | 96.5 | 120% (inactive) | 96.5% (inactive) | 99% (inactive) | 89.4% (inactive) | -1.6% (inactive) | 91 | 89.4 | -0.27% (inactive) | 3% (inactive) | -3.32% (inactive) | -3.54% (inactive) | -1.72% (inactive) | 96.9% (inactive) | 98.6% (inactive) | 0.865% (inactive) | 1.23% (inactive) |
| CCOc1ccccc1C(=O)Nc1cc(=O)n(C)c(=O)n1C | 89.5 | 88.5% (inactive) | 89.5% (inactive) | 86.8% (inactive) | 88.1% (inactive) | -1.81% (inactive) | 89.9 | 88.1 | -5.47% (inactive) | 3.5% (inactive) | -0.335% (inactive) | 2.84% (inactive) | -0.06% (inactive) | 103% (inactive) | 100% (inactive) | 0.715% (inactive) | -2.04% (inactive) |
| CCn1cc(C(=O)NCC2CCCO2)c(=O)c2cc(S(=O)(=O)N(C)C)ccc21 (stereo not drawn) | 85.5 | 113% (inactive) | 85.5% (inactive) | 105% (inactive) | 88.6% (inactive) | 5.47% (inactive) | 83.1 | 88.6 | -0.13% (inactive) | -3.83% (inactive) | -1.35% (inactive) | 1.3% (inactive) | -0.77% (inactive) | 101% (inactive) | 94.9% (inactive) | 2.33% (inactive) | 1.14% (inactive) |
| c1ccc2c(c1)Cc1cc(CN3CCOCC3)ccc1-2 | 85 | 100% (inactive) | 85% (inactive) | 99.7% (inactive) | 89.3% (inactive) | -2.81% (inactive) | 92.1 | 89.3 | 2.34% (inactive) | -1.15% (inactive) | -14.7% (inactive) | -4.66% (inactive) | 0.12% (inactive) | 92.3% (inactive) | 97.5% (inactive) | 1.01% (inactive) | 0.21% (inactive) |
| CCOC(=O)c1cccc(NC(=O)CNS(=O)(=O)c2cccs2)c1 | 95.5 | 92% (inactive) | 95.5% (inactive) | 97% (inactive) | 88.3% (inactive) | -2.06% (inactive) | 90.4 | 88.3 | -8.36% (inactive) | -5.71% (inactive) | -0.595% (inactive) | -4.69% (inactive) | 0.66% (inactive) | 102% (inactive) | 97.7% (inactive) | 1.43% (inactive) | 0.44% (inactive) |
| CCOC(=O)c1csc(NC(=O)C2CCCCC2)n1 | 81 | 90% (inactive) | 81% (inactive) | 95% (inactive) | 96.5% (inactive) | 26.3% (inactive) | 70.2 | 96.5 | -1.47% (inactive) | 0.83% (inactive) | -5.67% (inactive) | 7.35% (inactive) | 2.52% (inactive) | 91.4% (inactive) | 94.6% (inactive) | 0.89% (inactive) | 0.47% (inactive) |
| COc1ccccc1-c1nnc(SCC(=O)NC2CCCCC2)o1 | 83 | 72.5% (inactive) | 83% (inactive) | 89.7% (inactive) | 87.8% (inactive) | -0.34% (inactive) | 88.2 | 87.8 | 6.13% (inactive) | 1.31% (inactive) | 1.35% (inactive) | 10.7% (inactive) | -3.27% (inactive) | 94.6% (inactive) | 94.5% (inactive) | -0.42% (inactive) | 3.73% (inactive) |
| COc1cccc(C2C(C(N)=O)=C(C)Nc3nc(CCCO)nn32)c1OC (stereo not drawn) | 102 | 103% (inactive) | 102% (inactive) | 93.8% (inactive) | 96.4% (inactive) | -1.08% (inactive) | 97.5 | 96.4 | 0.93% (inactive) | -3.67% (inactive) | -8.7% (inactive) | 14.1% (inactive) | -0.88% (inactive) | 105% (inactive) | 104% (inactive) | 0.085% (inactive) | 0.27% (inactive) |
| O=C(Nc1ccc(Cl)cn1)c1cccnc1 | 104 | 112% (inactive) | 104% (inactive) | 81.6% (inactive) | 70.1% (inactive) | -17.4% (inactive) | 87.6 | 70.1 | -0.52% (inactive) | -6.56% (inactive) | -8.23% (inactive) | -14.8% (inactive) | -4.65% (inactive) | 63% (inactive) | 62% (inactive) | 1.56% (inactive) | -0.47% (inactive) |
| CC1=C(C(=O)N2CCCCC2)C(c2cccs2)C2=C(CCCC2=O)N1 (stereo not drawn) | 100 | 174% (inactive) | 100% (inactive) | 96.7% (inactive) | 92.8% (inactive) | 1.19% (inactive) | 91.7 | 92.8 | 0.13% (inactive) | -5.67% (inactive) | -7.14% (inactive) | -3.55% (inactive) | -0.74% (inactive) | 98.1% (inactive) | 87% (inactive) | 1.4% (inactive) | -0.77% (inactive) |
| COCCCNC(=O)CSc1ccc(Cl)cc1 | 94.5 | 85% (inactive) | 94.5% (inactive) | 81.8% (inactive) | 95.3% (inactive) | 3.39% (inactive) | 91.9 | 95.3 | 0% (inactive) | -2.67% (inactive) | 1.36% (inactive) | -6.93% (inactive) | -1.7% (inactive) | 106% (inactive) | 97.8% (inactive) | 2.25% (inactive) | 2.53% (inactive) |
| O=C(Cn1ncc2c1-c1ccccc1OC2)Nc1ccc(Cl)cn1 | 91.5 | 95% (inactive) | 91.5% (inactive) | 80.1% (inactive) | 99.3% (inactive) | 7.75% (inactive) | 91.5 | 99.3 | -0.26% (inactive) | -5.5% (inactive) | 1.63% (inactive) | 0.96% (inactive) | -3.35% (inactive) | 95.9% (inactive) | 95.1% (inactive) | 4.09% (inactive) | 0.83% (inactive) |
| CCCCOC(=O)Cn1c(=O)oc2ccc(C)cc21 | 102 | 126% (inactive) | 102% (inactive) | 86% (inactive) | 93.4% (inactive) | 5.94% (inactive) | 87.4 | 93.4 | -3.2% (inactive) | 2.67% (inactive) | -17.9% (inactive) | -25.1% (inactive) | -0.28% (inactive) | 89.6% (inactive) | 98.1% (inactive) | -0.58% (inactive) | 0.27% (inactive) |
| Cc1nc2ccc(C(=O)c3ccccc3)cc2[nH]1 | 102 | 82% (inactive) | 102% (inactive) | 110% (inactive) | 94.2% (inactive) | 2.49% (inactive) | 91.7 | 94.2 | -3.64% (inactive) | 0.33% (inactive) | -6.26% (inactive) | 2.11% (inactive) | 0.26% (inactive) | 99.4% (inactive) | 100% (inactive) | 1.42% (inactive) | 5% (inactive) |
| Cc1cccc(CN2CCC(CNC(=O)C3CCCN(S(=O)(=O)c4cnc[nH]4)C3)CC2)c1 (stereo not drawn) | 98 | 95.5% (inactive) | 98% (inactive) | 98.8% (inactive) | 89.8% (inactive) | 2.14% (inactive) | 87.6 | 89.8 | -5.2% (inactive) | -0.66% (inactive) | -0.3% (inactive) | -2.77% (inactive) | 0.07% (inactive) | 101% (inactive) | 106% (inactive) | 1.33% (inactive) | 4.03% (inactive) |
| COc1ccc(N2CCN(CCCNS(=O)(=O)c3c(C)noc3/C=C/N(C)C)CC2)cc1 | 99.5 | 94.5% (inactive) | 99.5% (inactive) | 83.1% (inactive) | 92.9% (inactive) | 0.17% (inactive) | 92.8 | 92.9 | -7.33% (inactive) | -4.43% (inactive) | -4.88% (inactive) | 12% (inactive) | -2.75% (inactive) | 81% (inactive) | 83.7% (inactive) | 1.67% (inactive) | 7% (inactive) |
